Bioassay records from PubChem BioAssay.
An excerpt weighted towards active compounds, which were near 3.5% of everything screened.
TEAD-YAP block: TEAD-YAP interaction inhibition. HEK-TIYL cells, TEAD-Gal4/YAP UAS-luciferase luminescence. inhibition, % at 9.12 µM. 640,000 tested, 1.4% active; in the data active = inhibition above about 32%
MITF primary: inhibitors of human MITF; O75030; AlphaScreen MITF homodimerization, bead proximity signal; inhibition, % at 2.6 µM; 650,000 tested, 0.91% active; AID 1259374; in the data active = inhibition above about 50%
GPR151 ag: activators of human GPR151; activation, % at 11.2 µM; Q8TDV0; 650,000 tested, 1% active; PathHunter beta-arrestin GPR151 cells, luminescence; AID 1508602; in the data active = activation above about 4.9%
FBW7 act: human FBW7 E3 ligase activation, primary screen | Q969H0 | AlphaScreen FBW7–phospho-cyclin E peptide binding, activator screen | normalized activity (activation), % at 26.1 µM | 650,000 tested, 0.13% active | AID 1259310; in the data active = normalized activity above about 1.9%;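 note: purified mutant Fbw7 with reduced substrate affinity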
GPR151 conf act: human GPR151 activation, confirmation screen. activation, % at 11.2 µM. AID 1508609. 6,700 tested, under 10 active. shares compounds with GPR151 ag. GPR151 PathHunter beta-arrestin cells, luminescence, 90 min; % of EA-reagent control over plate median;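 active = mean percent activation across replicates above the confirmation screen cutoff of 4.91%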
GPR119 counter: GPR119 activation, counter-screen for GPR151 activators | shares compounds with GPR151 ag | GPR119 PathHunter beta-arrestin cells, luminescence, 90 min; 0 = compound-well median, 100 = enzyme-acceptor control | activation, % at 11.2 µM | 6,700 tested, 0.3% active | AID 1508611;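 active = mean percent activation in the counterscreen above 29.09%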;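 note: counterscreen on off-target GPR119 to flag nonselective hits from the GPR151 activator screen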
Target sequence (Q8TDV5 whole entry, looked up): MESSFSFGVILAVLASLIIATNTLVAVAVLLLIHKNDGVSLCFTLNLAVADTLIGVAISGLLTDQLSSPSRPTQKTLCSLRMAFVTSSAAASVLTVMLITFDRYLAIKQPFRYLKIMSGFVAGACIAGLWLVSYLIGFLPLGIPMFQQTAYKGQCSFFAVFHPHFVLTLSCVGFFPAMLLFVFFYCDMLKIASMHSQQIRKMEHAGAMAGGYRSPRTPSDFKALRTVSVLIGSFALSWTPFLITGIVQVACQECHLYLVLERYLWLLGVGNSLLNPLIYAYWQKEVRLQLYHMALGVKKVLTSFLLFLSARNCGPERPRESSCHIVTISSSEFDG
Hits are given with their value; . = inactive; / = no result given; ! = not confirmed by another sample.

SMILES	TEAD-YAP block	MITF primary	GPR151 ag	FBW7 act	GPR151 conf act	GPR119 counter
CC(C)(C)c1ccc2c(c1)N(CC(=O)NC1CCCCCC1)C(=O)CO2	.	.	5.5	.	.	.
COc1ccccc1NS(=O)(=O)c1ccc2nc(CCl)[nH]c2c1	.	.	7.0	.	.	.
Oc1ccc(C2CNCCc3c2cc(O)c(O)c3Cl)cc1 (stereo not given)	.	.	6.6!	.	.	.
COc1ccc(CCNc2nc(Nc3ccc(N4CCOCC4)cc3)nc3c2ncn3-c2ccccc2)cc1	.	.	6.5	.	.	.
CCN(CC)C(=O)Cn1cnc2sc(C(=O)Nc3cc(C)ccc3OC)c(C)c2c1=O	.	.	4.9	.	.	.
CC1CCC(NC(=O)c2nnc(-c3cccc(Cl)c3)o2)CC1 (stereo not given)	.	.	.	.	/	/
Cc1ccc(CNC(=O)c2ccc3c(c2)N(Cc2ccccc2C)C(=O)CS3)cc1	.	.	.	.	/	/
COc1ccc(C(O)C(C)c2nc3ccccc3n2C)cc1 (stereo not given)	.	.	6.3	.	.	.
CCc1ccccc1NC(=S)Nc1nc2ccc(F)cc2s1	46	.	5.5	.	.	.
CCOc1ccccc1/C=C1\Oc2c(ccc(O)c2CN2CCN(CCO)CC2)C1=O	.	.	6.8	.	.	.
Cc1cc(S(=O)(=O)N2CCN(C)CC2)c(C)cc1Cl	.	.	5.3	.	.	.
CCC(C)C1N=C2c3ccccc3N=C(SCc3cccc(F)c3)N2C1=O (stereo not given)	.	.	5.2	.	.	.
COc1ccc(S(=O)(=O)NCc2csc(-c3cccnc3)n2)cc1OC	.	.	6.5	.	.	.
CNC(=O)c1cc(F)ccc1Nc1cc(Nc2cccc(OC)c2)ncc1C(F)(F)F	.	.	9.3	.	.	.
Cn1c(=O)c2c(nc(Sc3nc4ccccc4[nH]3)n2C)n(C)c1=O	.	.	.	.	/	/
O=C(Nc1ccc(F)cc1F)C1COc2ccccc2O1 (stereo not given)	.	.	.	.	/	/
COc1ccc2nc(C)[nH]c2c1	.	.	5.2	.	.	.
CSc1ncccc1C(=O)OCCOc1ccc(Br)cc1	.	.	6.3	.	.	.
Cc1ccc(S(=O)(=O)/N=C(\N)NC#N)cc1	.	.	.	.	/	/
O=C(Nc1nnc(SCc2ccc(F)cc2)s1)c1n[nH]c(=O)c2ccccc12	.	.	.	.	/	/
C=CCn1c(N)c(C(=O)NCCc2ccc(OC)c(OC)c2)c2nc3ccccc3nc21	.	.	14	.	.	.
COc1ccc(CCNC(=O)CCCCCn2c(SCc3ccc(F)cc3Cl)nc3ccsc3c2=O)cc1OC	.	.	.	.	/	/
COc1ccc(CN2CCN(CCCc3ccccc3)C(CCO)C2)cc1OC (stereo not given)	.	.	.	.	/	/
CCOC(=O)/C(C#N)=C/Nc1ccccc1NS(=O)(=O)c1ccc(C)c(C)c1	.	.	5.5	.	.	.
O=C(OCCN1CCN(C2=NS(=O)(=O)c3ccccc32)CC1)c1ccco1	.	.	.	.	/	/
SMILES	TEAD-YAP block	MITF primary	GPR151 ag	FBW7 act	GPR151 conf act	GPR119 counter
N#Cc1c(/N=C/c2cc([N+](=O)[O-])ccc2O)sc2c1CCC2	.	.	.	.	/	/
NC(=O)CC1C(=O)N(c2ccc(Cl)cc2)C(=S)N1Cc1cccnc1 (stereo not given)	.	.	5.4	.	.	.
O=C(CSc1nccn1Cc1ccc(F)cc1)Nc1nccs1	.	.	7.0	.	.	.
CCOC(=O)C1=C(C)N=c2s/c(=C\c3ccc(Cl)cc3Cl)c(=O)n2C1c1ccc(N(C)C)cc1 (stereo not given)	.	.	.	.	/	/
Cc1cc2nc(C3CCCCN3C(=O)CCc3c(C)noc3C)[nH]c2cc1C (stereo not given)	.	.	.	.	/	/
CC(C)(CO)NCc1ccc(Br)cc1	.	.	5.3	.	.	.
CC(C)CC(NC(=O)C1CCC(C)CC1)C(=O)Nc1cccnc1 (stereo not given)	.	.	7.4	.	.	.
CCOc1cc(C(=O)NCc2ccccc2)ccc1OC	.	.	14.1	.	.	.
Cc1c(C(=O)NC(C)c2ccccc2)oc2ccc(S(=O)(=O)N3CCCC3)cc12 (stereo not given)	.	.	.	.	/	/
O=C1CCC(c2sc(Cl)c(Cl)c2Cl)=NN1c1ccccc1	.	.	11.6	.	.	.
CC(=O)Oc1cccc(N2C(=O)c3cccc(N)c3C2=O)c1	.	.	.	.	/	/
COCCCn1c(-c2ccc(C(C)(C)C)cc2)n[nH]c1=S	.	.	12	.	.	.
CC(C)(C)OC(=O)NNC(=O)/C=C/c1cc(Br)ccc1F	.	.	5.2	.	.	.
CC1=C(C(=O)N2CCC(N3CCCCC3)CC2)C2(CCCCC2)OC1=O	.	.	.	.	/	/
CC(=O)Nc1ccc(S(=O)(=O)Nc2ccccc2C(C)C)cc1	.	.	5.9	.	.	.
CCOC(=O)c1c(C)oc2c1c(C=Nc1cccnc1)c(O)c1ccccc12	.	.	.	.	/	/
Cc1cc(C)cc(N=c2c([N+](=O)[O-])nn(-c3ccc4c(c3)OCCO4)n2O)c1	.	.	.	.	/	/
Cc1ccc(OCC2(O)CCN(S(=O)(=O)c3ccc(C)cc3)CC2)cc1	.	.	.	.	/	/
Cn1c(Sc2ccc(S(=O)(=O)N3CCCC3)cc2[N+](=O)[O-])nnc1C(F)(F)F	.	.	.	.	/	/
Cc1ccc2c(c1)N(CC(=O)Nc1ccc3c(c1)OCCO3)C(=O)CO2	.	.	.	.	/	/
O=C(O)c1ccc(/C=N/NC(=O)c2cc(-c3cccs3)[nH]n2)cc1	.	.	.	.	/	/
COc1cccc(C(=O)N=c2sc3cc(F)ccc3n2C)c1OC	67	.	6.6	.	.	.
Cc1ccoc1C(=O)NCC1Cc2cc(-c3cnccn3)cc(Cl)c2O1 (stereo not given)	.	.	.	.	/	/
O=S(=O)(c1cccs1)N(Cc1ccco1)C1CCN(CCc2cccs2)CC1	.	.	7.5	.	.	.
CCCS(=O)(=O)N1CC(=O)N(c2ccccc2OC)C(C)(C(=O)NC2CCCC2)C1 (stereo not given)	.	.	6.0	.	.	.
SMILES	TEAD-YAP block	MITF primary	GPR151 ag	FBW7 act	GPR151 conf act	GPR119 counter
O=P(c1ccccc1)(c1ccccc1)C1CCOCC1	.	.	.	.	/	/
CC1Cc2ccccc2N1C(=O)C(c1ccccc1)c1ccccc1 (stereo not given)	.	.	.	.	/	/
Cc1c(C(=O)OCC(=O)c2ccccc2Cl)cccc1[N+](=O)[O-]	.	.	.	.	/	/
COc1ccc(C2C(C#N)=C(N)N(N(C)C)C3=C2C(=O)CCC3)cc1 (stereo not given)	.	.	.	.	/	/
COc1cccc(CC2(CO)CCCN(Cc3ccc(OC)cc3F)C2)c1 (stereo not given)	.	.	.	.	/	/
COc1ccccc1/C=N/NC(=O)c1cc(-c2ccc(C)cc2)n[nH]1	.	.	.	.	/	/
